Experimental data published in PubChem BioAssay (Tox21).
Records with an inconclusive call do not appear. Active and inactive are the calls of the source. Unless noted, calls come from the whole dose curve.

Legend:
[1] = biological target: Thyrotropin receptor (Homo sapiens) (UniProt P16473); assay: qHTS assay to identify small molecule agonists of the thyroid stimulating hormone receptor (TSHR) signaling pathway (AID 1224843); note: nearly all actives have a fitted effect of over 45% in size
Procedure, shortened: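 HEK293/TSHR, 800 cells/well; cpd 30 min RT; add cAMP-d2 + anti-cAMP-cryptate, 1 h RT; fluorescence read on plate reader. 15-pt titration, n=3.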

[2] = qHTS assay to identify small molecule agonists of the hypoxia (HIF-1) signaling pathway - cell viability counter screen (AID 1224844); note: nearly all actives have a fitted effect of over 50% in size
Procedure, shortened: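 In this counter screen, HRE-bla ME-180 cell viability after 17 hrs of compound exposure at 37C was read by CellTiter-Glo luminescence, multiplexed with the beta-lactamase reporter measurement.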

[3] = qHTS assay to identify small molecule agonists of H2AX (AID 1224845; active = well fitted activation curve with a large enough effect in the signal ratio in the repeat runs, not every such curve was filed as active; the % refers to the signal ratio)
Procedure, shortened: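 Wild-type CHO-K1 cells, plated overnight, exposed 3hr at 37C to 15 concentrations (0.76% DMSO final). Lysed, then HTRF anti-pH2AX (S139) cryptate and anti-H2AX-d2 antibodies, 24 hr room temperature; 665/620 nm emission read.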

[4] = qHTS assay to identify small molecule agonists of the hypoxia (HIF-1) signaling pathway (AID 1224846; active = well fitted activation curve with a large enough effect in the signal ratio in the repeat runs, not every such curve was filed as active; the % refers to the signal ratio)
Procedure, shortened: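 ME-180 HRE-bla reporter cells; compounds in DMSO, 17 h at 37C; read-out beta-lactamase via CCF4-AM FRET.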

[5] = qHTS assay to identify small molecule agonists of H2AX - cell viability counter screen (AID 1224847); note: top concentration of the series differs between compounds; nearly all actives have a fitted effect of over 30% in size
Procedure, shortened: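 Cytotoxicity counter screen in wild-type CHO-K1 cells: a 3 hr compound treatment at 37C across 15 concentrations, followed by CellTiter-Glo luminescence to gauge viable cells.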

[6] = qHTS assay to identify small molecule antagonists of the estrogen related receptor (ERR) signaling pathway from Tox21 library (AID 1224848; active = well fitted curve in the direction sought with a large enough effect in the repeat runs; an effect the other way counts as inactive or inconclusive; note: nearly all actives have a fitted effect of over 50% in size)
Procedure, shortened: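 Compounds dissolved in DMSO are pin-transferred onto ERR reporter cells (2,000 per well) that have settled for 6 h at 37 C. Plates then incubate 18 h at 37 C before ONE-Glo luciferase reagent and a luminescence read 30 min later.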

[7] = qHTS assay to identify small molecule agonists of the estrogen related receptor (ERR) signaling pathway from Tox21 library (AID 1224849); details: ERR reporter cell line, ONE-Glo luciferase, 18 h; at 92.4 µM (top of the series) unless noted; note: nearly all actives have a fitted effect of over 15% in size
Procedure, shortened: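 Luciferase activity in ERR pathway reporter cells served as the agonist readout; exposure lasted 18 h at 37 C, with ONE-Glo detection after 30 min at room temperature.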

[8] = qHTS RealTime-Glo MT Cell Viability Assay in HepG2 cells - 24 hour (AID 1224867; active = well fitted curve in the direction sought with a large enough effect in the repeat runs; an effect the other way counts as inactive or inconclusive; note: nearly all actives have a fitted effect of over 50% in size)
Procedure, shortened: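 Cells + NanoLuc/prosubstrate dispensed (600 cells/well) → 5 h at 37 C/5% CO2 → compounds in DMSO transferred → 40 h incubation at 37 C, luminescence read at 0, 8, 16, 24, 32, 40 h.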

[9] = qHTS RealTime-Glo MT Cell Viability Assay in HEK293 cells - 32 hour (AID 1224868; active = well fitted curve in the direction sought with a large enough effect in the repeat runs; an effect the other way counts as inactive or inconclusive; note: top concentration of the series differs between compounds; nearly all actives have a fitted effect of over 50% in size)
Procedure, shortened: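 Tox21 10K qHTS, HEK293, 600 cells/well, RealTime-Glo reagent co-dispensed with cells; 5 h preincubation, compound by pintool, 37 C, luminescence at 0–40 h.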

[10] = A CellTox Green Cytotoxicity Assay to monitor cytotoxicity in HEK293 cells - 0 hour (AID 1224869; active = well fitted curve in the direction sought with a large enough effect in the repeat runs; an effect the other way counts as inactive or inconclusive; note: nearly all actives have a fitted effect of over 50% in size)
Procedure, shortened: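 Real-time, in one plate: 600 HEK293 cells/well with dead-cell DNA dye, pinned compound after 5 h, 37 C incubation over 40 h; viable cells give no appreciable fluorescence.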
% is set by controls: 0 for no effect and ±100 for the full control effect.

Sequence of Thyrotropin receptor (Homo sapiens) (P16473 whole entry, looked up): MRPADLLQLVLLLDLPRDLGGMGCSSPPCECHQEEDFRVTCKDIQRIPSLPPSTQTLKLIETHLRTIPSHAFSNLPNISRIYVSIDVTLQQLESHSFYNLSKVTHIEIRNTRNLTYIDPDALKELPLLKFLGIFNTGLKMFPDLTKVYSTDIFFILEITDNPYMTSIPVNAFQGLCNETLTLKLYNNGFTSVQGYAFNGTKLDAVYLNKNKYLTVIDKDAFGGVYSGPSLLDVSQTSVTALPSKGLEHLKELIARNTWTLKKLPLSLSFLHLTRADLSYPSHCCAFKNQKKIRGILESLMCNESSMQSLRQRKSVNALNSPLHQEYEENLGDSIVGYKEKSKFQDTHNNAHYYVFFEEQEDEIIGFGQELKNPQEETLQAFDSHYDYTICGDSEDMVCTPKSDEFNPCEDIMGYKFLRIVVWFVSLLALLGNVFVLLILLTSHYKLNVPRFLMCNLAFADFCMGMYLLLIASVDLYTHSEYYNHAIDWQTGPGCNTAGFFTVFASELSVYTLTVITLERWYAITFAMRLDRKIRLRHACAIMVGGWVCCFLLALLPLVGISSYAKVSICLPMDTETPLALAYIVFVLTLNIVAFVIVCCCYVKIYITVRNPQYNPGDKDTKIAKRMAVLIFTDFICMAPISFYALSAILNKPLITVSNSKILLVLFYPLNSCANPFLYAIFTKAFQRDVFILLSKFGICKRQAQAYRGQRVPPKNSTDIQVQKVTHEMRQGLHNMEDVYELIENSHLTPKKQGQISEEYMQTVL

O=C[C@H](O)[C@@H](O)[C@H](O)[C@H](O)CO
inactive: Potency [1] | Potency [2] | outcome [3] | outcome [4] | Potency [5] | Potency [6] | activity change, positive = activation [7] 3.09% | Potency [8] | Potency [9] | Potency [10]

N[C@H]1CN(c2c(F)cc3c(=O)c(C(=O)O)cn(C4C[C@H]4F)c3c2Cl)CC12CC2 (stereo partly drawn)
inactive: Potency [1] | Potency [2] | outcome [3] | outcome [4] | Potency [5] | Potency [6] | activity change, positive = activation [7] 5.03% [at 42.5 µM] | Potency [8] | Potency [9] | Potency [10]

CC(C)CNCC(C)C
inactive: Potency [1] | Potency [2] | outcome [3] | outcome [4] | Potency [5] | Potency [6] | activity change, positive = activation [7] 1.17% | Potency [8] | Potency [9] | Potency [10]

CN1C(=O)N(C)C(O)C1O (stereo not drawn)
inactive: Potency [1] | Potency [2] | outcome [3] | outcome [4] | Potency [5] | Potency [6] | activity change, positive = activation [7] 0.239% | Potency [8] | Potency [9] | Potency [10]

COC(=O)CC(C)=O
inactive: Potency [1] | Potency [2] | outcome [3] | outcome [4] | Potency [5] | Potency [6] | activity change, positive = activation [7] 2.59% | Potency [8] | Potency [9] | Potency [10]

CC(NC(CCc1ccccc1)C(=O)O)C(=O)N1C(=O)N(C)CC1C(=O)O (stereo not drawn)
inactive: Potency [1] | Potency [2] | outcome [3] | outcome [4] | Potency [5] | Potency [6] | activity change, positive = activation [7] 2.19% [at 42.5 µM] | Potency [8] | Potency [9] | Potency [10]

O=C1CC2CC1C1CCCC21 (stereo not drawn)
inactive: Potency [1] | Potency [2] | outcome [3] | outcome [4] | Potency [5] | Potency [6] | activity change, positive = activation [7] -0.257% | Potency [8]

C1CN(CCOCCN2CCOCC2)CCO1
inactive: Potency [1] | Potency [2] | outcome [3] | outcome [4] | Potency [5] | Potency [6] | activity change, positive = activation [7] -7.8% | Potency [8] | Potency [9] | Potency [10]

CC(C)OC(=O)c1ccccc1
inactive: Potency [1] | Potency [2] | outcome [3] | outcome [4] | Potency [5] | Potency [6] | activity change, positive = activation [7] 0.248% | Potency [8] | Potency [9] | Potency [10]

Nc1c[n+](N2CCOCC2)no1
inactive: Potency [1] | Potency [2] | outcome [3] | outcome [4] | Potency [5] | Potency [6] | activity change, positive = activation [7] 0.251% [at 42.5 µM] | Potency [8] | Potency [9] | Potency [10]

CCC(C)S (stereo not drawn)
inactive: activation [1] -2.63% [at 3.27 µM] | activity change, negative = cytotoxicity [2] 6.65% [at 2.72 µM] | activation (H2AX phosphorylation) [3] -0.0858% [at 5.45 µM] | activation [4] -1.24% [at 2.67 µM] | activity change, negative = cytotoxicity [5] 4.19% [at 5.43 µM] | activity, negative = inhibition [6] 2.44% [at 3.27 µM] | activity change, positive = activation [7] 2.37% [at 3.27 µM] | activity change, negative = cytotoxicity [8] 1.23% [at 2.72 µM] | activity change, negative = cytotoxic [9] 3.1% [at 2.72 µM] | cytotoxicity [10] -0.294% [at 2.72 µM]

OCCOc1ccc(OCCO)cc1
inactive: Potency [1] | Potency [2] | outcome [3] | outcome [4] | Potency [5] | Potency [6] | activity change, positive = activation [7] 2.76% | Potency [8] | Potency [9] | Potency [10]

CCc1nccnc1CC
inactive: Potency [1] | activity change, negative = cytotoxicity [2] 5.25% [at 15.8 µM] | outcome [3] | activation [4] 0.257% [at 15.8 µM] | Potency [5] | activity, negative = inhibition [6] 3.93% [at 19 µM] | activity change, positive = activation [7] 2.61% [at 19 µM] | activity change, negative = cytotoxicity [8] -0.21% [at 15.8 µM] | activity change, negative = cytotoxic [9] 3.89% [at 15.8 µM] | cytotoxicity [10] -0.912% [at 15.8 µM]

CCc1ccc(O)c(OC)c1
inactive: Potency [1] | Potency [2] | outcome [3] | outcome [4] | Potency [5] | Potency [6] | activity change, positive = activation [7] 4.86% | Potency [8] | Potency [9] | Potency [10]

CC1(C)C(O)C(C)(C)C1O (stereo not drawn)
inactive: Potency [1] | Potency [2] | outcome [3] | outcome [4] | Potency [5] | Potency [6] | activity change, positive = activation [7] 1.44% | Potency [8] | Potency [9] | Potency [10]

OCCCC1CCCCC1
inactive: Potency [1] | Potency [2] | outcome [3] | outcome [4] | Potency [5] | Potency [6] | activity change, positive = activation [7] -0.619% | Potency [8] | Potency [9] | Potency [10]

Cc1c(NC(C)C)c(=O)n(-c2ccccc2)n1C
inactive: Potency [1] | Potency [2] | outcome [3] | outcome [4] | Potency [5] | Potency [6] | activity change, positive = activation [7] 0.236% [at 42.5 µM] | Potency [8] | Potency [9] | Potency [10]

C=CCS(=O)(=O)O
inactive: Potency [1] | Potency [2] | outcome [3] | outcome [4] | Potency [5] | Potency [6] | activity change, positive = activation [7] 4.55% | Potency [8] | Potency [9] | Potency [10]

O=C(O)CCCl
inactive: Potency [1] | Potency [2] | outcome [3] | outcome [4] | Potency [5] | Potency [6] | activity change, positive = activation [7] -15.3% | Potency [8] | Potency [9] | Potency [10]

C=C(C)CS(=O)(=O)O
inactive: Potency [1] | Potency [2] | outcome [3] | outcome [4] | Potency [5] | Potency [6] | activity change, positive = activation [7] 0.527% | Potency [8] | Potency [9] | Potency [10]

CCOc1ccc(C(=O)OCCN(CC)CC)cc1
inactive: Potency [1] | Potency [2] | outcome [3] | outcome [4] | Potency [5] | Potency [6] | activity change, positive = activation [7] 1.57% [at 42.5 µM] | Potency [8] | Potency [9] | Potency [10]
